Where “and” joins values, the source holds several entries; their conditions need not be identical. Equal values may be shown once. Calls of active or inactive are those of the source.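 How the source made its calls, unless noted: active means normalized viability below 100% at a tested concentration; inactive means the rest.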
Experiment: MELAS cybrid and Rieske KO viability enhancers – cell-based, MELAS cybrids, Rieske KO mouse fibroblasts, CellTiter-Glo, primary screen (AID 1508586;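 active means mean z-score across replicates of 1.96 or higher in either the MELAS or the Rieske mutant cell line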;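 further: z relative to plate mean and SD of compound and empty wells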)
Conditions: MELAS cybrid survival, low glucose, CellTiter-Glo 48 h; stronger effect = higher value

Row | SMILES | z-score
1 | N#CCNC(=O)c1ccc(-c2ccnc(Nc3ccc(N4CCOCC4)cc3)n2)cc1 | 5.22 (active)
2 | CC1(C)CCC2=C(O1)c1ccccc1C(=O)C2=O | 1.23 (inactive)
3 | Cc1ncc(-c2ccnc(Nc3ccc(S(C)(=O)=O)cc3)n2)n1C(C)C | 1.7 (inactive)
4 | Nc1nc(Nc2ccc(S(N)(=O)=O)cc2)nn1C(=O)c1c(F)cccc1F | -0.135 (inactive)
5 | O=C(Nc1ccccc1-c1cn2c(CN3CCNCC3)csc2n1)c1cnc2ccccc2n1 | -0.642 (inactive)
6 | CC(C)c1cc(C(C)C)c(CC(=O)NS(=O)(=O)Oc2c(C(C)C)cccc2C(C)C)c(C(C)C)c1 | -0.406 (inactive)
7 | CC1(C)CNc2cc(NC(=O)c3cccnc3NCc3ccncc3)ccc21 | -0.604 (inactive)
8 | COc1cc2nccc(Oc3ccc(NC(=O)Nc4cc(C)on4)c(Cl)c3)c2cc1OC | -0.36 (inactive)
9 | Cc1cc(Nc2cc(CN3CCOCC3)c3nc(C)c(Cc4ccc(Cl)cc4F)n3n2)n[nH]1 | -0.366 (inactive)
10 | N#Cc1c(NC(=O)c2cccc3ccccc23)sc2c1CCCC2 | -0.44 (inactive) and 1.09 (inactive)
11 | COc1cccc2cc(-c3nc(C4CCC(C(=O)O)CC4)n4ncnc(N)c34)[nH]c12 (stereo not drawn) | 4.23 (active)
12 | COC(=O)c1ccc2c(C(=Nc3ccc(N(C)C(=O)CN4CCN(C)CC4)cc3)c3ccccc3)c(O)[nH]c2c1 | -0.457 (inactive)
13 | Cc1ccc(F)c(NC(=O)Nc2ccc(-c3cccc4[nH]nc(N)c34)cc2)c1 | -0.438 (inactive)

Same assay, conditions: Rieske KO mouse fibroblast survival, low glucose, CellTiter-Glo 72 h

Row | SMILES | z-score
14 | N#CCNC(=O)c1ccc(-c2ccnc(Nc3ccc(N4CCOCC4)cc3)n2)cc1 | -1.38
15 | CC1(C)CCC2=C(O1)c1ccccc1C(=O)C2=O | -4.3
16 | Cc1ncc(-c2ccnc(Nc3ccc(S(C)(=O)=O)cc3)n2)n1C(C)C | -2.84
17 | Nc1nc(Nc2ccc(S(N)(=O)=O)cc2)nn1C(=O)c1c(F)cccc1F | -1.32
18 | O=C(Nc1ccccc1-c1cn2c(CN3CCNCC3)csc2n1)c1cnc2ccccc2n1 | 0.327
19 | CC(C)c1cc(C(C)C)c(CC(=O)NS(=O)(=O)Oc2c(C(C)C)cccc2C(C)C)c(C(C)C)c1 | 0.969
20 | CC1(C)CNc2cc(NC(=O)c3cccnc3NCc3ccncc3)ccc21 | 0.896
21 | COc1cc2nccc(Oc3ccc(NC(=O)Nc4cc(C)on4)c(Cl)c3)c2cc1OC | 0.933
22 | Cc1cc(Nc2cc(CN3CCOCC3)c3nc(C)c(Cc4ccc(Cl)cc4F)n3n2)n[nH]1 | -1.27
23 | N#Cc1c(NC(=O)c2cccc3ccccc23)sc2c1CCCC2 | 0.237 and -1.54
24 | COc1cccc2cc(-c3nc(C4CCC(C(=O)O)CC4)n4ncnc(N)c34)[nH]c12 (stereo not drawn) | -0.621
25 | COC(=O)c1ccc2c(C(=Nc3ccc(N(C)C(=O)CN4CCN(C)CC4)cc3)c3ccccc3)c(O)[nH]c2c1 | -1.1
26 | Cc1ccc(F)c(NC(=O)Nc2ccc(-c3cccc4[nH]nc(N)c34)cc2)c1 | 0.36

Experiment: drug combination growth inhibition, ovarian cancer – cell-based, oncology-focused library, rucaparib conditional, profiling panel (AID 1508598)
Conditions: patient-derived ovarian cancer cells, CellTiter-Glo viability, 144 h; at 0.000305 µM; OCI-C5x cells; with rucaparib 10 µM; stronger effect = lower value; 100% = cells with rucaparib alone

Row | SMILES | viability
27 | N#CCNC(=O)c1ccc(-c2ccnc(Nc3ccc(N4CCOCC4)cc3)n2)cc1 | 109% (inactive)
28 | Nc1nc(Nc2ccc(S(N)(=O)=O)cc2)nn1C(=O)c1c(F)cccc1F | 95% (active)
29 | O=C(Nc1ccccc1-c1cn2c(CN3CCNCC3)csc2n1)c1cnc2ccccc2n1 | 102% (inactive)
30 | COc1ccc(-c2ccc3c(N4CCOCC4)nc(N4C[C@@H](C)O[C@@H](C)C4)nc3n2)cc1CO | 118% (inactive)
31 | CC1(C)CNc2cc(NC(=O)c3cccnc3NCc3ccncc3)ccc21 | 121% (inactive)
32 | COc1cc2nccc(Oc3ccc(NC(=O)Nc4cc(C)on4)c(Cl)c3)c2cc1OC | 115% (inactive)
33 | N#Cc1c(NC(=O)c2cccc3ccccc23)sc2c1CCCC2 | 117% (inactive)
34 | COc1ccc(-c2ccc3c(N4CCOC[C@@H]4C)nc(N4CCOC[C@@H]4C)nc3n2)cc1CO | 112% (inactive)
35 | Cc1cnc(NC(=O)Nc2cc(Br)c(C)cc2OC[C@@H]2CNCCO2)cn1 | 111% (inactive)
36 | COC(=O)c1ccc2c(C(=Nc3ccc(N(C)C(=O)CN4CCN(C)CC4)cc3)c3ccccc3)c(O)[nH]c2c1 | 119% (inactive)
37 | Cc1ccc(F)c(NC(=O)Nc2ccc(-c3cccc4[nH]nc(N)c34)cc2)c1 | 110% (inactive)

Same assay, conditions: patient-derived ovarian cancer cells, CellTiter-Glo viability, 144 h; at 0.000305 µM; OCI-C5x cells; without rucaparib; stronger effect = lower value

Row | SMILES | viability
38 | N#CCNC(=O)c1ccc(-c2ccnc(Nc3ccc(N4CCOCC4)cc3)n2)cc1 | 113% (inactive)
39 | Nc1nc(Nc2ccc(S(N)(=O)=O)cc2)nn1C(=O)c1c(F)cccc1F | 99.5% (active)
40 | O=C(Nc1ccccc1-c1cn2c(CN3CCNCC3)csc2n1)c1cnc2ccccc2n1 | 114% (inactive)
41 | COc1ccc(-c2ccc3c(N4CCOCC4)nc(N4C[C@@H](C)O[C@@H](C)C4)nc3n2)cc1CO | 122% (inactive)
42 | CC1(C)CNc2cc(NC(=O)c3cccnc3NCc3ccncc3)ccc21 | 126% (inactive)
43 | COc1cc2nccc(Oc3ccc(NC(=O)Nc4cc(C)on4)c(Cl)c3)c2cc1OC | 105% (inactive)
44 | N#Cc1c(NC(=O)c2cccc3ccccc23)sc2c1CCCC2 | 105% (inactive)
45 | COc1ccc(-c2ccc3c(N4CCOC[C@@H]4C)nc(N4CCOC[C@@H]4C)nc3n2)cc1CO | 106% (inactive)
46 | Cc1cnc(NC(=O)Nc2cc(Br)c(C)cc2OC[C@@H]2CNCCO2)cn1 | 118% (inactive)
47 | COC(=O)c1ccc2c(C(=Nc3ccc(N(C)C(=O)CN4CCN(C)CC4)cc3)c3ccccc3)c(O)[nH]c2c1 | 127% (inactive)
48 | Cc1ccc(F)c(NC(=O)Nc2ccc(-c3cccc4[nH]nc(N)c34)cc2)c1 | 114% (inactive)

Source: PubChem BioAssay
